Data: PubChem BioAssay AID1159580 (chemical genetic matrix, 2015)
Hit rate of the full screen: of about 5,500 compounds, about 2,000 (36%) were called active. Another 18% or so got no clear call; they are omitted. Rule as the data show it: active = normalized growth mostly below about 0.91 (no sharp cut-off); inconclusive = no clear call, values can overlap the other calls; inactive = mostly above about 0.92. This is one part of the list.

Test: chemical genetic growth profiling, strain panel (AID 1159580);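 also: tested at 20 µM; growth read once vehicle control cultures reached saturation at 30 °C; 1 = growth at the plate median or of vehicle wells; lower values mean less growth of the strain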
Settings: growth OD

Measured: normalized growth

O=C(Cc1cccs1)NC1C(=O)N2C(C(=O)[O-])=C(C[n+]3ccccc3)CSC12 (stereo unspecified)
inactive: S. cerevisiae deletion strains, locus YJR075W, strain HOC1, hits give low values 1.01 | S. cerevisiae deletion strains, locus YKL009W, strain mrt4, hits give low values 0.989 | S. cerevisiae deletion strains, locus YKL068W, hits give low values 1.01 | S. cerevisiae deletion strains, locus YKL085W, strain MDH1 (second series), hits give low values 1 | S. cerevisiae deletion strains, locus YKL085W, strain MDH1, hits give low values 1 | S. cerevisiae deletion strains, locus YKL160W, strain elf1, hits give low values 1 | S. cerevisiae deletion strains, locus YKL190W, strain CNB1, hits give low values 1.01 | S. cerevisiae deletion strains, locus YKR001C, strain vps1, hits give low values 0.992 | S. cerevisiae deletion strains, locus YKR026C, strain gcn3, hits give low values 0.988 | S. cerevisiae deletion strains, locus YKR091W, strain srl3, hits give low values 0.985 | S. cerevisiae deletion strains, locus YLL001W, strain dnm1, hits give low values 0.979 | S. cerevisiae deletion strains, locus YLL026W, hits give low values 0.997 | S. cerevisiae deletion strains, locus YLL041C, strain sdh2, hits give low values 0.994 | S. cerevisiae deletion strains, locus YLR027C, strain aat2, hits give low values 0.989 | S. cerevisiae deletion strains, locus YLR039C, strain RIC1, hits give low values 1.01 | S. cerevisiae deletion strains, locus YLR058C, strain SHM2, hits give low values 0.99 | S. cerevisiae deletion strains, locus YLR102C, strain apc9, hits give low values 0.997 | S. cerevisiae deletion strains, locus YLR221C, strain rsa3, hits give low values 0.99 | S. cerevisiae deletion strains, locus YLR258W, strain gsy2, hits give low values 0.986 | S. cerevisiae deletion strains, locus YLR262C, strain YPT6 (second series), hits give low values 0.973 | S. cerevisiae deletion strains, locus YLR262C, strain YPT6, hits give low values 1.03 | S. cerevisiae deletion strains, locus YLR268W, strain sec22, hits give low values 0.979 | S. cerevisiae deletion strains, locus YLR320W, strain mms22, hits give low values 0.979 | S. cerevisiae deletion strains, locus YLR330W, strain CHS5, hits give low values 1.01 | S. cerevisiae deletion strains, locus YLR342W, strain FKS1 (second series), hits give low values 0.956 | S. cerevisiae deletion strains, locus YLR342W, strain FKS1, hits give low values 0.986 | S. cerevisiae deletion strains, locus YLR357W, strain rsc2, hits give low values 0.937 | S. cerevisiae deletion strains, locus YLR370C, strain arc18, hits give low values 0.989 | S. cerevisiae deletion strains, locus YLR371W, strain rom2, hits give low values 0.985 | S. cerevisiae deletion strains, locus YLR384C, strain iki3, hits give low values 0.974 | S. cerevisiae deletion strains, locus YLR418C, strain cdc73, hits give low values 0.949 | S. cerevisiae deletion strains, locus YML016C, strain PPZ1, hits give low values 0.999 | S. cerevisiae deletion strains, locus YML032C, strain rad52, hits give low values 0.973 | S. cerevisiae deletion strains, locus YML120C, strain ndi1, hits give low values 1 | S. cerevisiae deletion strains, locus YML124C, strain tub3, hits give low values 0.999 | S. cerevisiae deletion strains, locus YMR058W, strain fet3, hits give low values 0.984 | S. cerevisiae deletion strains, locus YMR078C, strain ctf18, hits give low values 0.999 | S. cerevisiae deletion strains, locus YMR125W, strain sto1, hits give low values 0.983 | S. cerevisiae deletion strains, locus YMR129W, hits give low values 1 | S. cerevisiae deletion strains, locus YMR205C, strain PFK2, hits give low values 0.978 | S. cerevisiae deletion strains, locus YMR223W, strain ubp8, hits give low values 0.982 | S. cerevisiae deletion strains, locus YMR231W, strain pep5, hits give low values 0.991 | S. cerevisiae deletion strains, locus YMR307W, strain GAS1, hits give low values 0.997 | S. cerevisiae deletion strains, locus YNL067W, strain RPL9B, hits give low values 1.02 | S. cerevisiae deletion strains, locus YNL071W, strain lat1, hits give low values 0.999 | S. cerevisiae deletion strains, locus YNL128W, strain TEP1, hits give low values 1.01 | S. cerevisiae deletion strains, locus YNL153C, strain GIM3, hits give low values 1.03 | S. cerevisiae deletion strains, locus YNL209W, strain ssb2, hits give low values 0.984 | S. cerevisiae deletion strains, locus YNL233W, strain BNI4, hits give low values 1.02 | S. cerevisiae deletion strains, locus YNL248C, strain rpa49, hits give low values 0.985 | S. cerevisiae deletion strains, locus YNL250W, strain rad50, hits give low values 0.972 | S. cerevisiae deletion strains, locus YNL271C, strain bni1, hits give low values 0.992 | S. cerevisiae deletion strains, locus YNL298W, strain CLA4, hits give low values 0.986 | S. cerevisiae deletion strains, locus YNL307C, strain MCK1, hits give low values 0.991 | S. cerevisiae deletion strains, locus YNL322C, strain KRE1 (second series), hits give low values 0.985 | S. cerevisiae deletion strains, locus YNL322C, strain KRE1, hits give low values 1 | S. cerevisiae deletion strains, locus YNR049C, strain mso1, hits give low values 0.975 | S. cerevisiae deletion strains, locus YNR052C, strain pop2, hits give low values 0.989 | S. cerevisiae deletion strains, locus YOL006C, strain TOP1, hits give low values 1.02 | S. cerevisiae deletion strains, locus YOL012C, strain htz1 0.724 | S. cerevisiae deletion strains, locus YOL147C, strain pex11, hits give low values 0.992 | S. cerevisiae deletion strains, locus YOR001W, strain rrp6, hits give low values 0.988 | S. cerevisiae deletion strains, locus YOR061W, strain CKA2, hits give low values 1 | S. cerevisiae deletion strains, locus YOR069W, strain VPS5, hits give low values 1 | S. cerevisiae deletion strains, locus YOR070C, strain gyp1, hits give low values 0.974 | S. cerevisiae deletion strains, locus YOR080W, strain dia2, hits give low values 0.971 | S. cerevisiae deletion strains, locus YOR083W, strain WHI5, hits give low values 0.974 | S. cerevisiae deletion strains, locus YOR106W, strain vam3, hits give low values 0.973 | S. cerevisiae deletion strains, locus YOR136W, strain idh2, hits give low values 0.998 | S. cerevisiae deletion strains, locus YOR144C, strain elg1, hits give low values 0.997 | S. cerevisiae deletion strains, locus YOR184W, strain ser1, hits give low values 0.983 | S. cerevisiae deletion strains, locus YOR265W, strain rbl2, hits give low values 1 | S. cerevisiae deletion strains, locus YOR270C, strain vph1, hits give low values 0.942 | S. cerevisiae deletion strains, locus YOR290C, strain snf2, hits give low values 0.991 | S. cerevisiae deletion strains, locus YOR316C, strain cot1, hits give low values 0.994 | S. cerevisiae deletion strains, locus YPL051W, strain arl3, hits give low values 0.983 | S. cerevisiae deletion strains, locus YPL055C, strain LGE1, hits give low values 1.03 | S. cerevisiae deletion strains, locus YPL078C, strain atp4, hits give low values 0.988 | S. cerevisiae deletion strains, locus YPL106C, strain sse1, hits give low values 0.939 | S. cerevisiae deletion strains, locus YPL240C, strain hsp82, hits give low values 0.992 | S. cerevisiae deletion strains, locus YPR119W, strain clb2, hits give low values 0.997 | S. cerevisiae deletion strains, locus YPR141C, strain kar3, hits give low values 1.01 | S. cerevisiae deletion strains, locus YPR163C, strain tif3, hits give low values 0.997 | S. cerevisiae deletion strains, locus YPR167C, strain met16, hits give low values 0.988 | S. cerevisiae deletion strains, strain wtn01, hits give low values 0.978 | S. cerevisiae strains, strain wild type, hits give low values 0.998
